How the values were obtained:
Experiment in all cases: log2 ratio of Biotin-Ahx-Ub-VS probe labelling (fragment/DMSO); higher = less target engagement (more negative = stronger competition), active = hit call of the paper (q ≤ 0.05, log2 ratio ≤ -1)
Details in all cases: compound concentration: 200 uM; treatment time: 3 h
ALG13 = molecular target: T1, ALG13 (UniProt Q9NP73)
T1 sequence (whole entry): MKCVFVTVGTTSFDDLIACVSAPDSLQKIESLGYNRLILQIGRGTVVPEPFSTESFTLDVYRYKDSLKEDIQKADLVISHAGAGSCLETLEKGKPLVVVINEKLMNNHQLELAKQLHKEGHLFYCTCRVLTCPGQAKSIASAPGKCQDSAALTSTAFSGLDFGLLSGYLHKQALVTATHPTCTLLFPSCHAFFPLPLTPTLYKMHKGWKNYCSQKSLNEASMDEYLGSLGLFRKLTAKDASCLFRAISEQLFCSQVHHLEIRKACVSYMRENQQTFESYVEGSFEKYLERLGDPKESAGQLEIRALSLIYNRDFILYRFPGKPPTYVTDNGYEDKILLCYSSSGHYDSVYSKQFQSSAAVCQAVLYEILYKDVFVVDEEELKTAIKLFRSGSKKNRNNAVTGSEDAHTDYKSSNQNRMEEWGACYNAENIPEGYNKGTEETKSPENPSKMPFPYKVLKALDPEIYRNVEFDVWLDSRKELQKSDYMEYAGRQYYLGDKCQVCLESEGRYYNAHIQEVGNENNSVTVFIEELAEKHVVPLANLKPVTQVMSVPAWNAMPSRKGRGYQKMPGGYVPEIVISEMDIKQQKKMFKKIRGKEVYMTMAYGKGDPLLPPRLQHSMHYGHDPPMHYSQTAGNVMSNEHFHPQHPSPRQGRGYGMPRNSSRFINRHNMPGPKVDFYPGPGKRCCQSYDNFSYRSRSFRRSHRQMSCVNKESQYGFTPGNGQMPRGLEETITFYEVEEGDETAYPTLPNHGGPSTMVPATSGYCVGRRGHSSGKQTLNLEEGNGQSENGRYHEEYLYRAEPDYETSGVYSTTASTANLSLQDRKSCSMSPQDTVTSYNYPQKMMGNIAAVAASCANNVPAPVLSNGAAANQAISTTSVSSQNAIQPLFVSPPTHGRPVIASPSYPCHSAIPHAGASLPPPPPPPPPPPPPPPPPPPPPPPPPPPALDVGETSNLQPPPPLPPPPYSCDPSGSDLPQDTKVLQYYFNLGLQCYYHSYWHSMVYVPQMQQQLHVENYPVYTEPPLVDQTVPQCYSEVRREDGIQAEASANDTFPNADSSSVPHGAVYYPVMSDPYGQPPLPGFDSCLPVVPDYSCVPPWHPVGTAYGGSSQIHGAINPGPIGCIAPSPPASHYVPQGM
Summary of the method: (§1)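 Triplicate samples of HEK293T lysate, 495 µg each, received fragment at 200 µM or vehicle for 3 h, followed by Biotin-Ahx-Ub-VS (0.5 µM final) for 1 h. After NeutrAvidin enrichment of labelled DUBs and LysC/trypsin digestion, peptides were run by diaPASEF LC-MS/MS. The values are average log2 fragment/vehicle ratios from global-median-normalised Spectronaut label-free quantities, tested by unpaired t-test on proteins having ≥2 unique peptides.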

ATXN3 = ATXN3 (UniProt P54252)
Sequence of ATXN3 (P54252 whole entry): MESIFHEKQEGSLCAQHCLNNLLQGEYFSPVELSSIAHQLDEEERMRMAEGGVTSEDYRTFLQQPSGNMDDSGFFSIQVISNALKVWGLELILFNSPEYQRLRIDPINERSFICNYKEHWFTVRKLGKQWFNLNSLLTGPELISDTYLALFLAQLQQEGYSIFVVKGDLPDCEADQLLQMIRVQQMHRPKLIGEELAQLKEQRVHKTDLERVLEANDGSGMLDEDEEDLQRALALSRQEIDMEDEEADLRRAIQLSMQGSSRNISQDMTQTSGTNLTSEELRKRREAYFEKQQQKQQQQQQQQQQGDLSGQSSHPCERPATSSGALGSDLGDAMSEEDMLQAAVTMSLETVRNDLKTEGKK
Summary of the method: as §1

BAP1 = molecular target: T2, BAP1 (UniProt Q92560)
T2 sequence (whole entry): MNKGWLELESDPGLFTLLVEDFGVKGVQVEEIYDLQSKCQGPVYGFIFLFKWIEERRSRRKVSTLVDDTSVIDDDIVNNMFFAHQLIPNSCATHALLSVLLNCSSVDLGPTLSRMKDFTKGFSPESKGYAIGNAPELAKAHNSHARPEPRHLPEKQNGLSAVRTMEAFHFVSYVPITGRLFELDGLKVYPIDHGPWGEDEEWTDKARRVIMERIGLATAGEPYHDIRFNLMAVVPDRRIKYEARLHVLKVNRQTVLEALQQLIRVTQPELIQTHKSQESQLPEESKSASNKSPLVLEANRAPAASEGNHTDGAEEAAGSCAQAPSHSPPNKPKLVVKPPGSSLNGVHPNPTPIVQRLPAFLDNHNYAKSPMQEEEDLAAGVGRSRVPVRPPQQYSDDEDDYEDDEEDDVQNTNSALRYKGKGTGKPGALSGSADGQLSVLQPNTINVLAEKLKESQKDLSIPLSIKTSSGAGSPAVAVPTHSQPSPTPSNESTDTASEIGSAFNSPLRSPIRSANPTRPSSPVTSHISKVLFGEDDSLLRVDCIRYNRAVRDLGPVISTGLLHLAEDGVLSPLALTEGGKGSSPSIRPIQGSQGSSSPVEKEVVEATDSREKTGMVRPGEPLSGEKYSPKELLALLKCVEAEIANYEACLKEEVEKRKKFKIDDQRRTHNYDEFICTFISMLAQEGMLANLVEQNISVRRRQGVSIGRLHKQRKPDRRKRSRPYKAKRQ
Summary of the method: as §1

EIF3F = EIF3F (UniProt O00303)
Sequence of EIF3F (O00303 whole entry): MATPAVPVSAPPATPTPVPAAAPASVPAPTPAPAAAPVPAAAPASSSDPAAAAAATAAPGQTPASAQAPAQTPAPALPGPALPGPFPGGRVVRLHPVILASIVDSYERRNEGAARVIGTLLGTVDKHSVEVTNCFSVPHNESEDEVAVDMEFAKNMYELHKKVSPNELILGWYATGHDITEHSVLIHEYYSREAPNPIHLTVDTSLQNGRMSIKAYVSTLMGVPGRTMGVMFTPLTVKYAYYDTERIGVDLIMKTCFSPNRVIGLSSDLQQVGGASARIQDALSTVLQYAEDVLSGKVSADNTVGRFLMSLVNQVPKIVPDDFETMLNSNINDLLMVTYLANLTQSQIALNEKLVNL
Summary of the method: as §1

EIF3H = EIF3H (UniProt O15372)
Sequence of EIF3H (O15372 whole entry): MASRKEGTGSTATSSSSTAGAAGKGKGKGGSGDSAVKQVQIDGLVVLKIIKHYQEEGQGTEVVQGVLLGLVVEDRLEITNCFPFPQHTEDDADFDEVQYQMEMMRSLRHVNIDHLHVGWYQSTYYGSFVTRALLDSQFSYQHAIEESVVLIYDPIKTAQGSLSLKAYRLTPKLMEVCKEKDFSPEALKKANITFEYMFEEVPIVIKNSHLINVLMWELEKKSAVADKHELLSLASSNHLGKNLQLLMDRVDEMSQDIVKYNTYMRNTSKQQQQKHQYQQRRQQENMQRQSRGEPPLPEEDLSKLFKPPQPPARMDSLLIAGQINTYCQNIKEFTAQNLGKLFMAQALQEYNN
Summary of the method: as §1

FAM105A = molecular target: T3, FAM105A (UniProt Q9NUU6)
T3 sequence (whole entry): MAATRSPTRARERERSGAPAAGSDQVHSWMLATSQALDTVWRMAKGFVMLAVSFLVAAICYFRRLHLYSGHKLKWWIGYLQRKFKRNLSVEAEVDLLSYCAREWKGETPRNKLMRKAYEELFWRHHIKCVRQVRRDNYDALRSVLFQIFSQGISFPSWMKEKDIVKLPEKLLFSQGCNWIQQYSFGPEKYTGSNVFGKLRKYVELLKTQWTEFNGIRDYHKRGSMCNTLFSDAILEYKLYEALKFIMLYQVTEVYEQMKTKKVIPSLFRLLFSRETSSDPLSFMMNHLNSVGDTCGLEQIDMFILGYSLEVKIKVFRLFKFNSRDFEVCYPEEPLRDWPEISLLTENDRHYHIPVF
Summary of the method: as §1

OTUB1 = OTUB1 (UniProt Q96FW1)
Sequence of OTUB1 (Q96FW1 whole entry): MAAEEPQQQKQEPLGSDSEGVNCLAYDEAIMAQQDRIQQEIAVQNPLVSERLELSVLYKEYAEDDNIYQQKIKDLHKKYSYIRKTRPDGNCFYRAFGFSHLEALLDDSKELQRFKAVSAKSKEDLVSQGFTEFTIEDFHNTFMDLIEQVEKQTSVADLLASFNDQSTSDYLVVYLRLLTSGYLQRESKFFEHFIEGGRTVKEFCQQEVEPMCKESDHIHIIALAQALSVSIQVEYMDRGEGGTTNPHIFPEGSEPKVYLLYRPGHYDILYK
Summary of the method: as §1

OTUD4 = molecular target: T4, OTUD4 (UniProt Q01804)
T4 sequence (whole entry): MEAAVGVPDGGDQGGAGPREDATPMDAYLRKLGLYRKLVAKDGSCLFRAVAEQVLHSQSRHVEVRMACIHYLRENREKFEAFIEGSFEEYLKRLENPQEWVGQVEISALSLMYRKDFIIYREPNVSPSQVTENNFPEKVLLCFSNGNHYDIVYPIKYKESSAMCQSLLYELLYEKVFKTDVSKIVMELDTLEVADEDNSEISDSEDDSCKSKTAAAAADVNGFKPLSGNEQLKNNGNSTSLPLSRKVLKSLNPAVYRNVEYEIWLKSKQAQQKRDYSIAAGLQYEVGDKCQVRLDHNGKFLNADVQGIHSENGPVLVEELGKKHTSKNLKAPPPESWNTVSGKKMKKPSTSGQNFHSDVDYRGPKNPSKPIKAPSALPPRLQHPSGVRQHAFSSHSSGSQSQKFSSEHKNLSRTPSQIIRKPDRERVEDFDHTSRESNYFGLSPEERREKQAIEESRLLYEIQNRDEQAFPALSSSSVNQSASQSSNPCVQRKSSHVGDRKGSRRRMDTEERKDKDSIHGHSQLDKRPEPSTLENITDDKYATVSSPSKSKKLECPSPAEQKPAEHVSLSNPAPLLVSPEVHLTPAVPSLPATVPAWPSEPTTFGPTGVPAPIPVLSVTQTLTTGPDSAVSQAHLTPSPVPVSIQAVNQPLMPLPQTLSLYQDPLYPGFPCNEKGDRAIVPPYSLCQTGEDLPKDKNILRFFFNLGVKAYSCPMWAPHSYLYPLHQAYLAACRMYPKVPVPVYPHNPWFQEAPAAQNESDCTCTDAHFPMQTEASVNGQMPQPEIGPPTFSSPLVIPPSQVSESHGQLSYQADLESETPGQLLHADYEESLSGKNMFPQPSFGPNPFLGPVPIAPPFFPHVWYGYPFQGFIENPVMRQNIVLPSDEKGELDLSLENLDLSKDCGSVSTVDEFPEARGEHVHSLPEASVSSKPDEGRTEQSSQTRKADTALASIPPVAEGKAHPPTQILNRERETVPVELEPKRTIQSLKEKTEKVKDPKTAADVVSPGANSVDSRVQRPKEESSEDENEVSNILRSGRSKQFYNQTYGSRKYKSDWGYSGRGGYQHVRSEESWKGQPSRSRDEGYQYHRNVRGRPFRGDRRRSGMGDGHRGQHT
Summary of the method: as §1

OTUD5 = molecular target: T5, OTUD5 (UniProt Q96G74)
T5 sequence (whole entry): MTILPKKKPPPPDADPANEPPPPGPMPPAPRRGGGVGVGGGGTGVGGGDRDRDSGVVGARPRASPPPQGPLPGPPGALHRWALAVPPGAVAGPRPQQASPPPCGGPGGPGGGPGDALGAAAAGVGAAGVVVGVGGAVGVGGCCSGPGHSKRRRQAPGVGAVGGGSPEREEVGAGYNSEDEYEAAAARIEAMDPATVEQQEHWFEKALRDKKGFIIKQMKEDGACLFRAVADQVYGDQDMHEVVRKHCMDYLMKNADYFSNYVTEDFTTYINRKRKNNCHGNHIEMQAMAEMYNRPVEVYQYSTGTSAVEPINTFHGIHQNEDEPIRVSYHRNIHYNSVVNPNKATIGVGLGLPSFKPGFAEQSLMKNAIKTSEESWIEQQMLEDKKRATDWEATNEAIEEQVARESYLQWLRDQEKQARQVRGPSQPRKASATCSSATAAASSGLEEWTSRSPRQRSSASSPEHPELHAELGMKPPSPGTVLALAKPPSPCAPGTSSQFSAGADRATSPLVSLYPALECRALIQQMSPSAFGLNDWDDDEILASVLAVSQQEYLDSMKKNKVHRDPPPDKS
Summary of the method: as §1

Measured: log2 ratio of Biotin-Ahx-Ub-VS probe labelling

COCC[C@@H](NC(=O)CCl)c1ccccc1
inactive: ALG13 -0.555 | ATXN3 -0.208 | EIF3F -0.137 | EIF3H -0.017 | FAM105A 0.268 | OTUB1 -0.131 | OTUD4 -0.138 | OTUD5 -0.197
active: BAP1 -1.89
